Only some compounds are listed: those with a hit (about 1.6% of all), similar ones and a draw of the others.
KCNQ2 pot: enhances the rat KCNQ2 potassium channel | O88943 | CHO-K1 KCNQ2, FluxOR thallium flux fluorescence; active compounds read high | B-score at 10 µM | actives 0.54% (n = 310,000) | AID 2239;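 active = fluorescence ratio B-score at least 3 SD of library B-scores, with initial fluorescence B-score within 3 of them, cut at about 5.3 in these data; same plate scores as AID 2156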;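 note: B-score of peak minus minimum over baseline fluorescence ratio after K+ and Tl+ stimulus; positive B-score means potentiation of KCNQ2 with more thallium influx and brighter signal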
KCNQ2 inh: KCNQ2 (rat) channel inhibition; actives 1.1% (n = 310,000); CHO-K1 KCNQ2, FluxOR thallium flux, 20 min; active compounds read low; B-score at 10 µM; AID 2156; O88943;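 active = fluorescence ratio B-score at most minus 3 library SDs, with starting brightness B-score within 2 library SDs, cut at about -5.5 in these data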
KCNQ2 inh conf: rat KCNQ2 channel inhibition, confirmatory screen; shares compounds with KCNQ2 inh; KCNQ2-expressing cells, thallium flux; active compounds read low; activity change, negative = inhibition, % at 10 µM; actives 57% (n = 1,000); AID 493025
KCNQ1 spec: KCNQ2 inhibitor that also affects human KCNQ1 channel | shares compounds with KCNQ2 inh | KCNQ1-expressing cells, FluxOR thallium flux fluorescence; active compounds read low | activity change, negative = inhibition, % at 10 µM | actives 15% (n = 1,000) | AID 493026;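 active = activity change at least 3 SD of negative controls below their mean in both duplicate wells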;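 note: CHO cells stably transfected with KCNQ1 and depolarized by potassium stimulus; peak minus minimum fluorescence over baseline after thallium addition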
Target sequence (P51787 whole entry, looked up): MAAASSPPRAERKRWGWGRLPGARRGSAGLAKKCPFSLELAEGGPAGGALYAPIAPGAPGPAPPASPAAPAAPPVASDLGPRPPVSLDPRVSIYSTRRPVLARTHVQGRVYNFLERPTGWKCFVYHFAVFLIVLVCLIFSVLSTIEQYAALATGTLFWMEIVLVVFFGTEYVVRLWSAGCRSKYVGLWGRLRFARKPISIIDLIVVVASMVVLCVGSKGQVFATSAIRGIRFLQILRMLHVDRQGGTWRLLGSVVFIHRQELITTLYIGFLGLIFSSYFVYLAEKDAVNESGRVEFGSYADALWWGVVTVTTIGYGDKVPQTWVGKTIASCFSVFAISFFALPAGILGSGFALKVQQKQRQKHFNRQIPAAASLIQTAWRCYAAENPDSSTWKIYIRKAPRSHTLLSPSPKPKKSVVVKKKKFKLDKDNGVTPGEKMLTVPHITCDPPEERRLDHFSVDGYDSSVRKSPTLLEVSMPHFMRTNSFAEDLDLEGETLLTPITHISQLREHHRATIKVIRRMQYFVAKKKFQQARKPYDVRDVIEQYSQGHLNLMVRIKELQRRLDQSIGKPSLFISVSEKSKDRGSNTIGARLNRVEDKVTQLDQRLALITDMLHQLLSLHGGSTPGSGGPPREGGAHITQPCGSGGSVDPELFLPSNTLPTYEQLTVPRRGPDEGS
CHO Tl ctr: counter-screen for KCNQ2 inhibitors: effect in parental CHO cells | shares compounds with KCNQ2 inh | thallium flux counter-screen; active compounds read low | activity change, % at 10 µM | actives 14% (n = 1,000) | AID 493029
KCNQ2 patch conf: blocks rat KCNQ2 current in automated patch clamp. shares compounds with KCNQ2 inh. KCNQ2-expressing cells. calls only at 10 µM. actives 49% (n = 550). AID 588531
Hits are given with their value; 0 = inactive; - = not tested or not shown; + = active, no number. Unless noted, the rule behind the calls is not given here.

SMILES | KCNQ2 pot | KCNQ2 inh | KCNQ2 inh conf | KCNQ1 spec | CHO Tl ctr | others
COC(=O)c1ccccc1-n1cccc1C(=O)NP(=O)(N1CCOCC1)N1CCOCC1 | - | 0 | - | - | -
O=C(CCN1CCN(c2ccccc2)CC1)c1ccc(Br)cc1 | 0 | -8.2 | -22% | 0 | 0 | KCNQ2 patch conf=0
CCN(CC(=O)NCc1ccc(F)cc1)C(=O)CN1CCN(c2cc(Cl)ccc2C)CC1 | 0 | -9.5 | -26% | 0 | 0 | KCNQ2 patch conf=+
O=C(CN1C(=O)NC2(CCCC2)C1=O)N1CCN(c2ccccc2O)CC1 | 0 | 0 | - | - | -
Cc1cc(N2CCOCC2)nc(NCc2ccccc2)n1 | 0 | 0 | - | - | -
CCOC(=O)C1C(c2cccc([N+](=O)[O-])c2)C2C(=O)NN=C2CC1(C)O (centres undefined) | 0 | 0 | - | - | -
CSc1ccccc1NC(=O)CO/N=C(\C)c1cc2ccccc2o1 | - | 0 | - | - | -
O=C(NNC(=O)c1ccccc1C(F)(F)F)c1csc(N2CCOCC2)n1 | 0 | 0 | - | - | -
CC1CCC(C(C)C)C(OC(=O)Cn2nnc3c(cnn3-c3ccccc3)c2=O)C1 (centres undefined) | 0 | -7.3 | -27% | 0 | 0
CCOc1ccc(C(CC(=O)O)NC(=O)COc2ccccc2OC)cc1OC (centres undefined) | 0 | 0 | - | - | -
COc1ccc(NC(=O)c2c(NC(=O)CNCc3ccco3)sc3c2CCC3)cc1 | - | 0 | - | - | -
CCNC(=S)N1CCc2ccccc2C1 | 0 | 0 | - | - | -
COc1ccccc1CNC(=O)COC(=O)c1ccc(C)c(S(=O)(=O)N2CCCCC2)c1 | 0 | -8.44 | -36.0% | -39.0% | -25.5% | KCNQ2 patch conf=+
CCOC(=O)N1CCN(S(=O)(=O)c2ccc(OC)c(Br)c2)CC1 | 0 | 0 | - | - | -
O=C(/C=C/c1cccc(Cl)c1)N1CCC(Cc2ccccc2)CC1 | 0 | -11 | -35% | -41% | -34% | KCNQ2 patch conf=+
Cc1cc(S(=O)(=O)NCc2ccco2)c(C)cc1Cl | - | 0 | - | - | -
Clc1ccc(/C=N/NC(=Nc2ccccc2)c2ccccn2)c(Cl)c1 | 0 | -8.2 | -28% | 0 | 0 | KCNQ2 patch conf=+
COc1ccc(CCC(C)NCc2ccccc2OC)cc1 (centres undefined) | 0 | 0 | - | - | -
O=S(=O)(c1ccc2ccccc2c1)N(CC(O)COCc1ccco1)c1ccccc1 (centres undefined) | 0 | -8.9 | -20% | 0 | 0 | KCNQ2 patch conf=+
O=C(Nc1sc2c(c1C(=O)O)CCCCC2)c1ccccc1 | 0 | 0 | - | - | -
CCOC(=O)/C(=C/C1=CC(=C/N(C)C)/C(=O)O1)C(C)=O | - | 0 | - | - | -
CC(C)=CC1C(C(=O)Nc2ccc(S(=O)(=O)N3CCOCC3)cc2)C1(C)C (centres undefined) | 0 | 0 | - | - | -
CC1CCCN(C(=O)C2(NC(=O)Nc3cccc(F)c3)CCCCC2)C1 (centres undefined) | - | 0 | - | - | -
CC(C)N(CCCNC(=O)Cn1ncc2c([nH]c3ccccc32)c1=O)Cc1ccccc1 | 0 | 0 | - | - | -
O=C(c1ccc(Cl)nc1)N1CCN(C/C=C/c2ccccc2)CC1 | - | 0 | - | - | -
SMILES | KCNQ2 pot | KCNQ2 inh | KCNQ2 inh conf | KCNQ1 spec | CHO Tl ctr | others
CC(NC(=O)COc1ccccc1-c1ccccc1)c1ccccc1 (centres undefined) | 0 | -6.9 | -34% | -30% | -24% | KCNQ2 patch conf=+
CCOC(=O)CNc1c(-c2ccc(OC)cc2)nc2ccc(Cl)cn12 | 0 | -8.9 | -28% | 0 | 0 | KCNQ2 patch conf=+
Cc1ccccc1OCCn1cc(C(=O)C(=O)N2CCOCC2)c2ccccc21 | 0 | -8.47 | -33.0% | 0 | 0 | KCNQ2 patch conf=+
O=C1c2ccccc2C(O)(c2ccccc2)N1CCc1ccccc1 (centres undefined) | 0 | -8.4 | -24% | 0 | 0 | KCNQ2 patch conf=+
O=C(CCN1CCN(c2ccccc2F)CC1)c1ccc(Br)cc1 | 0 | -8.5 | 0 | 0 | 0
O=C(NCC(c1ccco1)N1CCc2ccccc2C1)c1ccc(Cl)cc1 (centres undefined) | 0 | -10 | -31% | -30% | -22% | KCNQ2 patch conf=+
O=C1CCCC(O)=C1Sc1ccccc1C(=O)O | - | 0 | - | - | -
COc1cc(-c2nc3cccc(C)n3c2NCC2CCCO2)ccc1O (centres undefined) | 0 | -8.6 | 0 | 0 | 0
O=C(NCC(=O)N1CCCC(C(F)(F)F)C1)c1ccc(Oc2ccccc2)cc1 (centres undefined) | 0 | 0 | - | - | -
Cc1ccc2nc(-c3ccccc3)cc(C(=O)N3CCc4ccccc4C3)c2c1 | 0 | -8.3 | 0 | 0 | 0
Cc1ccc(S(=O)(=O)c2c(C)cc(C)nc2Oc2cccc(C)c2C)cc1 | - | 0 | - | - | -
O=C1Nc2ccccc2C1(O)C/C(=N/O)c1ccccc1 (centres undefined) | 0 | 0 | - | - | -
Cc1sc(NC(=O)c2ccco2)c(C(c2cccnc2)N2CCN(c3ccc(F)cc3)CC2)c1C (centres undefined) | 0 | -10 | -29% | 0 | 0 | KCNQ2 patch conf=0
COc1ccc(OCCC(=O)OCC(=O)c2ccc[nH]2)cc1 | - | 0 | - | - | -
O=C(Nc1nnc(-c2ccc3c(c2)CCCC3)o1)c1c(F)cccc1F | - | 0 | - | - | -
CCOC(=O)c1c(NC(=O)c2ccco2)sc2c1CCCC2 | 0 | 0 | - | - | -
CN(C)c1cc(N/N=C/c2ccc(Cl)cc2)nc(N(C)C)n1 | 0 | -8.6 | 0 | 0 | 0
Cc1ccc(C)c(N2C(=O)C3C4C=CC(CC4)C3C2=O)c1 (centres undefined) | 0 | 0 | - | - | -
COc1ccc(/C=C/C(=O)N(Cc2ccccc2)c2ccccn2)cc1OC | 0 | -7.7 | -18% | 0 | 0 | KCNQ2 patch conf=+
O=C(COC(=O)CC(c1ccccc1)c1ccccc1)NCc1ccc(Cl)cc1 | - | 0 | - | - | -
COC(=O)c1ccc(C(=O)N2CCCC(N3CCN(c4ccccc4)CC3)C2)nc1 (centres undefined) | 0 | 0 | - | - | -
Cc1c(CN2CCC(n3nccc3NC(=O)C3CCOC3)CC2)[nH]c2ccccc12 (centres undefined) | 0 | 0 | - | - | -
C=CCNCc1cccn1-c1sc2c(c1C#N)CCCC2 | 0 | 0 | - | - | -
COc1ccc(-n2c(=O)c3c4c(sc3n(CC(=O)NC3CCCC3)c2=O)CCCC4)c(OC)c1 | 0 | -6.71 | 0 | 0 | 0
CCn1c(SCC(=O)c2ccc(Cl)cc2)nnc1-c1cccs1 | 0 | 0 | - | - | -
SMILES | KCNQ2 pot | KCNQ2 inh | KCNQ2 inh conf | KCNQ1 spec | CHO Tl ctr | others
COc1ccccc1C(=O)n1nc(-c2ccccc2)nc1NCc1ccco1 | 0 | -8.7 | 0 | 0 | 0
CCCC(c1nnnn1CS(=O)(=O)c1ccc(C)cc1)N1CCN(c2ccc(F)cc2)CC1 (centres undefined) | - | 0 | - | - | -
O=C(CCC(=O)N/N=C/c1cc(Cl)cc(Cl)c1O)NCc1ccccc1 | - | 0 | - | - | -
COc1cccc(-c2cc(C(F)(F)F)n3ncc(C(=O)N4CCc5ccccc5C4)c3n2)c1 | - | 0 | - | - | -
COc1ccccc1NC(=O)NCC(c1ccco1)N1CCCCC1 (centres undefined) | - | 0 | - | - | -
O=C(NC(=S)Nc1ccccc1)c1ccc(-c2ccccc2)cc1 | 0 | 0 | - | - | -
O=C1/C(=C\c2ccncc2)CCc2ccccc21 | - | 0 | - | - | -
Cc1nn2c(=O)cc(CSc3nc4ccccc4[nH]3)nc2s1 | 0 | 0 | - | - | -
Cc1ccc(CNC(=O)C2CCCN2C(=O)Nc2ccc(F)cc2)cc1 (centres undefined) | - | 0 | - | - | -
Cc1ccccc1Sc1c(C#N)c(-c2ccccc2)nn1C | 0 | -10 | -36% | -36% | -32% | KCNQ2 patch conf=0
Cc1ccc(S(=O)(=O)N(C)c2ccc(OC(=O)CN3C(=O)NC4(CCCC4)C3=O)cc2)cc1C | - | 0 | - | - | -
COC(=O)CN(c1ccccc1)S(=O)(=O)c1ccc(F)cc1 | 0 | 0 | - | - | -

Bioassay records deposited in PubChem by Johns Hopkins Ion Channel Center.
